The results in this text go back to PubChem BioAssay AID720540 (National Center for Advancing Translational Sciences (NCATS), 2013).

About 460 (35%) of roughly 1,300 compounds were called active. Roughly 39% stayed inconclusive and do not appear here. Calls follow the shape of the dose curve; as a rule, active = well fitted inhibition curve with a large enough effect; inconclusive = small, poorly fitted or top-dose-only effect; inactive = flat fitted curve, though single readings scatter. Some of the results follow.
Potency is read from the fitted curve at half-maximal effect.

Protein phosphatase EYA2 (Homo sapiens), sequence (O00167 whole entry, looked up): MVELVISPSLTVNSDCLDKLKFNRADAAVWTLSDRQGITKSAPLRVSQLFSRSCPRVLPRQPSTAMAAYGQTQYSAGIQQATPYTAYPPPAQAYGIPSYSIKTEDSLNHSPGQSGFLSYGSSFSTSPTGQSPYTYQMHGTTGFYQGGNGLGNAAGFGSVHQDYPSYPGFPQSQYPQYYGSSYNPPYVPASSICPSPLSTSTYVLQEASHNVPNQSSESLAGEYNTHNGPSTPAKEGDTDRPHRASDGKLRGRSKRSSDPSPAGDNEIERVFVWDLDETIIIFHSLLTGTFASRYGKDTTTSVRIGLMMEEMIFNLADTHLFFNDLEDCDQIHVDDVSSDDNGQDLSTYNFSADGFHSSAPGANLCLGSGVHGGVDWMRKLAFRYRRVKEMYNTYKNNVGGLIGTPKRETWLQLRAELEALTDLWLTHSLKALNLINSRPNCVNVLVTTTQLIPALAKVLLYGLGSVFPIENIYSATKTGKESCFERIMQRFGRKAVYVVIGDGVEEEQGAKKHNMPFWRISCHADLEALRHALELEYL

The assay has as its target Protein phosphatase EYA2 (Homo sapiens) (UniProt O00167). The experiment in a line: qHTS for Inhibitors of the Phosphatase Activity of Eya2: Confirmatory Assay for Cherry-picked Compounds. Also: nearly all actives have a fitted effect of over 65% in size. To be noted: purified EYA2 phosphatase activity, qHTS confirmation; series mostly up to 46.1 µM. Summed up:
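Eya2 (0.2 uM working solution) preincubated 10 min at room temperature with compound in pH 7.5 HEPES buffer with MgCl2, BSA, DTT. OMFP added (50 uM working solution), 10 min more; fluorescence 485/525 nm, normalized to EGTA and DMSO.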
(In general: In qHTS, concentration-response curves come from the screen itself.)
As for `CC1CCC2C(=O)N(c3ccc(C(=O)Oc4cccc5cccnc45)cc3)C(=O)C2C1` (stereo not given), the Potency was 8.49 µM (active).

Consider `CCOC(=O)C1=C(COC(=O)CCOc2ccccc2)NC(=O)NC1C` (stereo not given), for which the Potency entry was “inactive”.

For the compound `CN=c1scc(C)n1/N=C/c1ccc2c(c1)OCO2`, the Potency result is “inactive”.

Consider `Cc1nc(S/C(=C\c2ccc(-c3ccc(C(=O)O)c(Cl)c3)o2)C(=O)O)n[nH]1`, for which the Potency is 15.1 µM (active).

Regarding `COc1ccc(CCNC(=O)C(=O)NCc2cccs2)cc1OC`, the Potency entry is “inactive”.

As for `CCC(C)c1ccc2oc(-c3ccc(NC(=O)c4ncn[nH]4)cc3)nc2c1` (stereo not given), the Potency was 15.1 µM (active).

`CC1(C)Nc2cccc3c(N=Nc4ccc(N=Nc5ccccc5)c5ccccc45)ccc(c23)N1`: the Potency was 3.01 µM (active).

Regarding `O=C(O)c1cccc(N2C(=O)c3cccc(Oc4ccc(Cl)cc4)c3C2=O)c1`, the Potency entry was “inactive”.

On to `CC1CCC(=NNc2ccc(C(F)(F)F)cc2[N+](=O)[O-])CC1` (stereo not given), for which the Potency is 7.57 µM (active).

Turning to `COc1ccc(-c2cn(Cc3ccc4c(c3)C(=O)c3ccccc3C4=O)nn2)cc1`, the Potency entry is “inactive”.

With `O=C(CSc1nnc2c(Cl)cc(Cl)cn12)NC1CCS(=O)(=O)C1` (stereo not given), the Potency entry is “inactive”.

As for `O=c1cc2oc3cc(O)c(O)cc3c(-c3ccccc3[N+](=O)[O-])c-2cc1O`, the Potency was 16.9 µM (active).

Turning to `O=C(Oc1ccc(Cl)c2cccnc12)C12CC3CC(CC(C3)C1)C2`, the Potency result is “inactive”.

For the compound `Cc1sc(NC(=O)C2=COCCO2)c(C(N)=O)c1C`, the Potency was 7.57 µM (active).

For `CC1CCN(C2=C(NS(=O)(=O)c3ccc(Br)cc3)C(=O)c3ccccc3C2=O)CC1`, the Potency was 3.79 µM (active).

`O=C1/C(=C\c2cccc([N+](=O)[O-])c2O)SC(=S)N1Cc1ccccc1`: the Potency is 6.75 µM (active).

With `CN(C)c1ccc(N=c2sc3ccccc3n2C)cc1`, the Potency was 7.57 µM (active).

For `O=C(NC1CCCC1)c1cc(=O)[nH]c2ccccc12`, the Potency entry was “inactive”.

For `CCc1c(C)nc(Nc2nc(C)c3ccc(OC)cc3n2)[nH]c1=O`, the Potency is 3.79 µM (active).

On to `C=C(C)COc1ccc(-c2nc(N)nc(C)c2-c2ccc(OC)cc2)c(O)c1`, for which the Potency was 7.57 µM (active).

For `COc1ccc(/C=C2\CCc3ccccc3C2=O)cc1CN1CCOCC1`, the Potency result was “inactive”.

Consider `CCN(C)c1ccc(/C=C/c2ccnc3ccccc23)cc1`, for which the Potency was 21.3 µM (active).

`CCC(=O)NC(=S)Nc1ccc(NC(=O)COc2ccc([N+](=O)[O-])cc2)cc1`: the Potency result was “inactive”.

As to `COc1cc(N)c(Cl)cc1C(=O)N[C@H]1CCN(CCCOc2ccc(F)cc2)C[C@H]1OC`, the Potency result was “inactive”.

As for `Cc1ccc(C(=O)CSc2nnc(CNc3nc(-c4ccccc4)cs3)n2C)cc1`, the Potency is 7.57 µM (active).

For the compound `Cc1cnc2c(C)cccc2c1/C=C/c1ccc(N(C)C)cc1`, the Potency is 6.01 µM (active).

Consider `COc1ccc(C(CCNCc2ccc(N(C)C)cc2)C(C)C)cc1` (stereo not given), for which the Potency is 8.49 µM (active).

Turning to `Cc1cc(NS(=O)(=O)c2ccc(NC(=O)c3cnc(Cl)c(Cl)c3)cc2)nc(C)n1`, the Potency was 2.39 µM (active).

Consider `CN1C(=O)/C(=C2\SC(=S)N(NC(=O)c3cccnc3)C2=O)c2ccccc21`, for which the Potency was 9.53 µM (active).

As for `N#CC1=C(N)n2c(s/c(=C\c3cccs3)c2=O)=C(C#N)C1c1cccs1` (stereo not given), the Potency is 19 µM (active).

With `CCN1C(=O)c2cccc3c(S(=O)(=O)N(C(C)=O)c4ccc(OC(C)=O)cc4)ccc1c23`, the Potency was 15.1 µM (active).

On to `Cc1ccc(NC(=O)CN2C(=O)S/C(=C\c3cc(Cl)c(OCC(=O)O)c(Cl)c3)C2=O)cc1`, for which the Potency is 19 µM (active).

`CCOCCCNC(=O)c1cc2sc(Cl)cc2n1CC`: the Potency entry is “inactive”.

`Cc1cc(C)c(OCCCCN(C)Cc2ccccc2)c(C)c1`: the Potency result is “inactive”.

For `Cc1ccc(-n2nnnc2C(=Cc2ccc(N(C)C)cc2)c2nnnn2-c2ccc(C)cc2)cc1`, the Potency entry was “inactive”.

For `CC1=CC(=O)Nc2ncccc2O1`, the Potency is 19 µM (active).

With `COc1ccc(N2CCN(Cc3ccc(Br)s3)CC2)cc1`, the Potency is 10.7 µM (active).

As to `CCN(Cc1cccc(S(=O)(=O)O)c1)c1ccc(C(=C2C=CC(=[N+](CC)Cc3cccc(S(=O)(=O)O)c3)C=C2)c2ccccc2S(=O)(=O)[O-])cc1`, the Potency is 9.53 µM (active).

As for `OCCN(Cc1cccnc1)Cc1ccccn1`, the Potency is 5.36 µM (active).

As for `NC(=O)C1CCN(c2oc(-c3cccs3)nc2S(=O)(=O)c2ccc(Br)cc2)CC1`, the Potency entry was “inactive”.

Consider `CN(C1=C(N2CCCCC2)C(=O)c2ccccc2C1=O)c1ccccc1`, for which the Potency was 1.2 µM (active).

In the case of `CC(=O)c1ccc(NS(=O)(=O)c2cccc(C(=O)Nc3ccccc3C(=O)O)c2)cc1`, the Potency is 15.1 µM (active).

As for `O=C(/C=C/c1ccco1)Oc1cccc2cccnc12`, the Potency is 15.1 µM (active).

Consider `N/C(=N\OC(=O)c1ccc2ccccc2c1)c1ccncc1`, for which the Potency entry was “inactive”.

On to `CC(=O)Nc1ccc(S(=O)(=O)Nc2ccc(N3CCCCC3)cc2)cc1`, for which the Potency is 8.49 µM (active).

Consider `Oc1c(Br)cc(Br)cc1CNc1cccc2cccnc12`, for which the Potency is 7.57 µM (active).

For `Cn1c(=O)c2[nH]c(COc3ccccc3)nc2n(C)c1=O`, the Potency entry was “inactive”.

With `Nc1ccccc1C(=O)NNc1c2ccccc2nc2ccccc12`, the Potency is 8.49 µM (active).

As to `Cc1nc2ncccn2c1-c1csc(Nc2ccccc2)n1`, the Potency is 3.38 µM (active).

On to `Cn1cccc1/C=N/N1CCN(Cc2cccc3ccccc23)CC1`, for which the Potency is 15.1 µM (active).

Take `C=C(CC[C@]12OC(C(=O)O)C(O)(C(=O)O)C(C(=O)O)(O1)C(OC(=O)/C=C/[C@@H](C)C[C@@H](C)CC)C2O)[C@@H](OC(C)=O)[C@H](C)Cc1ccccc1` (stereo not given in full): the Potency is 19 µM (active).

Regarding `c1ccc2cc(CSCc3nc4ccccc4[nH]3)ccc2c1`, the Potency result was “inactive”.

As for `CCOC(=O)CNC(=O)C1CCCN(c2ncccn2)C1` (stereo not given), the Potency result was “inactive”.

In the case of `CCOc1ccc2nc(N3CCCC(C(=O)N4CCN(CC)CC4)C3)sc2c1` (stereo not given), the Potency result is “inactive”.

Regarding `Cc1ccc2c(/C=C/c3ccc(N(C)C)cc3)c(C)cnc2c1`, the Potency was 8.49 µM (active).

Regarding `COc1ccc2cc(C(=O)N3CCN(c4ccc(F)cc4)CC3)[nH]c2c1`, the Potency entry was “inactive”.

`O=C(O)c1cccc2cccc(-c3c4ccc(=O)c(O)c-4oc4c(O)c(O)ccc34)c12`: the Potency is 3.79 µM (active).

Turning to `NC(=O)c1ccc(NC(=O)COC(=O)/C=C/c2ccc(Br)o2)cc1`, the Potency result is “inactive”.

For the compound `C[n+]1ccc(/C=C/c2cc[n+](C)c3ccccc23)c2ccccc21`, the Potency is 9.53 µM (active).

Consider `CCOc1ccc2[nH]c3nc(SCC(=O)NC4CCCC4)nnc3c2c1`, for which the Potency entry is “inactive”.

For the compound `O=C(CN1C(=O)/C(=C/c2ccco2)SC1=S)Nc1ccc(C(=O)O)c(O)c1`, the Potency was 16.9 µM (active).

`COc1cc2c(cc1OC)-c1cc(Nc3ccccc3)nc(=O)n1CC2`: the Potency is 6.75 µM (active).

In the case of `CCOc1cc(C=NNC(=O)c2cccc(S(=O)(=O)N3CCCC3)c2)ccc1O`, the Potency is 6.01 µM (active).

In the case of `CCn1nc(C(=O)Nc2nc(-c3ccccn3)cs2)c2ccccc2c1=O`, the Potency is 4.26 µM (active).

In the case of `Cc1cc(NC(=O)c2cccc(N3C(=O)CCC3=O)c2)no1`, the Potency result is “inactive”.

As to `O=C(CC1(O)C(=O)Nc2ccccc21)c1ccccc1` (stereo not given), the Potency result was “inactive”.

Regarding `CC(C)c1ccc2oc(-c3ccc(NC(=O)c4ncn[nH]4)cc3)nc2c1`, the Potency is 16.9 µM (active).

As to `COc1ccccc1NC(=O)C1=C(C)NC2=C(C(=O)CC(c3ccc(OC)c(OC)c3)C2)C1c1coc2ccccc2c1=O` (stereo not given), the Potency is 21.3 µM (active).

Take `COc1ccc(-n2c(SCC(=O)Nc3cc(C(=O)O)ccc3C)nc3ccccc3c2=O)cc1Cl`: the Potency is 8.49 µM (active).

Regarding `O=C(O)c1ccc(Nc2cnc3ccccc3n2)cc1`, the Potency entry is “inactive”.

For the compound `COc1ccc(Nc2nc(C(C)(C)C)nc3c2nnn3Cc2ccccc2Cl)cc1OC`, the Potency result was “inactive”.

Consider `COc1ccccc1NC(=O)NCCN1CCN(C(=O)Nc2ccccc2OC)CC1`, for which the Potency entry was “inactive”.

On to `COc1ccc(N2CCN(Cc3cc4c(cc3Br)OCCO4)CC2)cc1`, for which the Potency is 15.1 µM (active).

As for `COc1cc(C(=O)Nc2scc(-c3ccc(Br)cc3)c2C(=O)O)cc(OC)c1OC`, the Potency is 19 µM (active).

Turning to `CCn1c(C)cc(/C=C2/SC(=O)N(C(C)C(=O)OC)C2=O)c1C` (stereo not given), the Potency result is “inactive”.

As for `O=C(NN1C(=O)/C(=C/C=C/c2ccco2)SC1=S)c1ccncc1`, the Potency is 6.01 µM (active).

Regarding `CCCOc1ccc(C2C3=C(Nc4nc(N)[nH]c(=O)c42)c2ccccc2C3=O)cc1` (stereo not given), the Potency was 3.38 µM (active).

`CCN(CC)c1ccc(/C=C/c2c(C)cnc3ccc(C)cc23)cc1`: the Potency was 8.49 µM (active).

As for `CCCC(=O)Nc1ccc(NC(=S)NC(=O)c2cccs2)cc1`, the Potency entry was “inactive”.

Take `Cn1c(=O)cc2c3c(c(N4CCCCC4)ccc31)C(=O)c1ccccc1-2`: the Potency was 3.38 µM (active).

In the case of `CC1CCN(CC2C(=O)O[C@@H]3C[C@@]4(C)CCC[C@H](C)C4=C[C@H]23)CC(C)(C)C1` (stereo not given in full), the Potency entry was “inactive”.

Consider `Cc1ccc(C(=O)Oc2cc(C)n(C)c(=O)c2)cc1`, for which the Potency is 1.51 µM (active).

In the case of `CC1=NN(c2ccccc2)C(=O)/C1=C\C=C1/N(C)c2ccccc2C1(C)C`, the Potency is 7.57 µM (active).

In the case of `CC(=O)Nc1ccc(S(=O)(=O)NC2=C(N3CCN(Cc4ccccc4)CC3)C(=O)c3ccccc3C2=O)cc1`, the Potency is 19 µM (active).

Regarding `Cc1cc(C)c(NC(=O)CSc2ccc(-c3ccccn3)nn2)c(C)c1`, the Potency is 6.75 µM (active).

Turning to `CCOC(=O)c1ccc(NC(=S)N2CCN(CCN=CC3=C(O)CC(c4ccccc4)CC3=O)CC2)cc1` (stereo not given), the Potency result was “inactive”.

For the compound `Cc1c(CCC(=O)NCCCCCC(=O)O)c(=O)oc2cc3occ(-c4ccccc4)c3cc12`, the Potency is 15.1 µM (active).

`CCOc1ccc(NC(=O)COc2ccc3c(c2)CCC3)cc1OC`: the Potency result is “inactive”.

As to `CCOc1ccc(S(=O)(=O)NCc2ccc(C)cc2)c2cccnc12`, the Potency result is “inactive”.

Turning to `O=C(O)c1ccccc1-c1ccccc1C(=O)Nc1ccc2oc(=O)c3ccccc3c2c1`, the Potency was 8.49 µM (active).
